Assay results from paper PMC3218832.

What was measured:
Assay in all cases: protein binding microarray; high values mean tight binding
Conditions in all cases: dsDNA, one strand shown
RELARELA (p65 homodimer) = RELARELA (p65 homodimer) (Homo sapiens, UniProt Q04206 1-307)
p50p50 homodimer = p50p50 homodimer (Homo sapiens, UniProt P19838 7-356)
p52p52 homodimer = target: T1, p52p52 homodimer (Homo sapiens, UniProt Q00653 4-332)
T1 sequence: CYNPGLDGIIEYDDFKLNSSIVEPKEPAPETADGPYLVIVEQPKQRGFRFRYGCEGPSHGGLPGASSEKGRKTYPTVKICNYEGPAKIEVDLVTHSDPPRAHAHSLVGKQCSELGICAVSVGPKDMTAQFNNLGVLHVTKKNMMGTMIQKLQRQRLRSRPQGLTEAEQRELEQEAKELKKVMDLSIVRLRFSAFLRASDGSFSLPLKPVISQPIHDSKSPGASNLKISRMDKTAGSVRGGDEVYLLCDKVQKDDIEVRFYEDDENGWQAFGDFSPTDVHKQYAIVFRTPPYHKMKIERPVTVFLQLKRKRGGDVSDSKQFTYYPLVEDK

[1] = target: RELA (p65) subunit of heterodimer;p50 subunit (Homo sapiens;Homo sapiens, UniProt Q04206;P19838 1-307;7-356)
[2] = target: RELA (p65) subunit of heterodimer;p52 subunit (Homo sapiens;Homo sapiens, UniProt Q04206;Q00653 1-307;4-332)
RELB subunit;p50 subunit = RELB subunit;p50 subunit (Homo sapiens;Homo sapiens, UniProt Q01201;P19838 120-401;7-356)
RELB subunit;p52 subunit = target: T2, RELB subunit;p52 subunit (Homo sapiens;Homo sapiens, UniProt Q01201;Q00653 120-401;4-332)
T2 sequence 1: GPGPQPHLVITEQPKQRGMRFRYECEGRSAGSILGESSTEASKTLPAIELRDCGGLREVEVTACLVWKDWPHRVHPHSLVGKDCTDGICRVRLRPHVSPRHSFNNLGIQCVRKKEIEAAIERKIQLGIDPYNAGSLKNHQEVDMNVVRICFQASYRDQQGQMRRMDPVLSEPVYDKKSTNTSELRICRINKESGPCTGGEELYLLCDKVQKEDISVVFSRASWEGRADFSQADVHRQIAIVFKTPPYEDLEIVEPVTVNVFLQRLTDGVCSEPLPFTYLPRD
T2 sequence 2: T1 sequence

[3] = target: C-Rel subunit;p50 subunit (Homo sapiens;Homo sapiens, UniProt Q04864;P19838 1-285;7-356)
[4] = target: T3, C-Rel subunit;p52 subunit (Homo sapiens;Homo sapiens, UniProt Q04864;Q00653 1-285;4-332)
T3 sequence 1: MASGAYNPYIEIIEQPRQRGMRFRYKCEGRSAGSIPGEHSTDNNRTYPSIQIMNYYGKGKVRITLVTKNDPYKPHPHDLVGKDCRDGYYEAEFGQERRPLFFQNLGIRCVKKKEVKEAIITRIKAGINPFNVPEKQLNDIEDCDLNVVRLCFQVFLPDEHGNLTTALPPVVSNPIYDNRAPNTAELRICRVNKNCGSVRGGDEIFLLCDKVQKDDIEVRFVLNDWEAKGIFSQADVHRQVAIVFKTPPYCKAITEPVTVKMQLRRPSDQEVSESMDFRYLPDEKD
T3 sequence 2: T1 sequence

p50p50 homodimer, sequence (P19838 7-356): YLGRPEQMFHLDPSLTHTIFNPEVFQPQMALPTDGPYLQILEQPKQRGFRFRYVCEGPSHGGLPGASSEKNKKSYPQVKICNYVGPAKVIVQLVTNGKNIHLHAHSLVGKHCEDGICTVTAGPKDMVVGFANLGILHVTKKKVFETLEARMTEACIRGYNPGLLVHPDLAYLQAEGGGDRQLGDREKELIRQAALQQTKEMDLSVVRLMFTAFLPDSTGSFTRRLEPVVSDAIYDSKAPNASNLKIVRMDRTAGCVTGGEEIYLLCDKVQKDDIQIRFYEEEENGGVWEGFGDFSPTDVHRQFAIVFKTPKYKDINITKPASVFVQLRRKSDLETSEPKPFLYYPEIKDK
RELARELA (p65 homodimer), sequence (Q04206 1-307): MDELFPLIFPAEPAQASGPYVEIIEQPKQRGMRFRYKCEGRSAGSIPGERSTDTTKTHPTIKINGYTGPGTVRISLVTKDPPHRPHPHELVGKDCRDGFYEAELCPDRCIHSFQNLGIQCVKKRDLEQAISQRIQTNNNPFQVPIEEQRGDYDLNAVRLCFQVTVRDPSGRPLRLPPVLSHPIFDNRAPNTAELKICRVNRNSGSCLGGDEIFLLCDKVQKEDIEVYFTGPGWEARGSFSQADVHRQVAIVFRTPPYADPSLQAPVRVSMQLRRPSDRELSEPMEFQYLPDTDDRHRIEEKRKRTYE
RELA (p65) subunit of heterodimer;p50 subunit, sequence (Q04206 1-307, chain 1 of 2): as the sequence (Q04206 1-307) above
RELA (p65) subunit of heterodimer;p50 subunit, sequence (P19838 7-356, chain 2 of 2): as the sequence (P19838 7-356) above

Sequence	binding signal (RELARELA (p65 homodimer)) [z-score]	binding signal (p50p50 homodimer) [z-score]	binding signal (p52p52 homodimer) [z-score]	binding signal [1] [z-score]	binding signal [2] [z-score]	binding signal (RELB subunit;p50 subunit) [z-score]	binding signal (RELB subunit;p52 subunit) [z-score]	binding signal [3] [z-score]	binding signal [4] [z-score]
AAGGGACCCCC	-0.529	0.964	0.927	0.806	0.93	0.75	0.929	0.681	0.75
AAATTGTCCCT	0.833	1.43	1.92	1.28	1.26	1.61	1.7	1.14	1.11
CGAAGCGCCCC	-0.596	-0.188	-0.173	-0.171	-0.0511	0.0336	0.263	-0.144	0.0513
AAGATGGCCCT	-0.837	-0.78	-0.556	-0.621	-0.715	-0.275	-0.142	-0.828	-0.686
AGATGGTTCCT	-0.148	-2.29	-0.605	-0.843	-0.727	-0.879	-0.835	-1.36	-0.824
CGGAGGCCCCC	-1.02	0.282	-0.0558	0.494	0.175	-0.0407	0	0.165	0.393
CGGAACGTCCC	1.16	0.116	0.505	0.933	0.956	0.184	0.327	0.44	0.748
CGAAATCCCCC	1.7	1.64	2.27	2.33	2.13	2.58	2.42	1.83	2.36
AAATGTGCCCC	0.655	-0.0191	0.195	0.499	0.0761	0.0211	0.23	0.81	0.211
GGGGTAACCCT	1.24	0.343	1.02	0.666	1.02	0.227	0.871	0.285	0.871
AAGAGAGCCCC	-0.68	0.339	0.122	0.109	-0.015	-0.0342	-0.125	0.0932	0.00397
AAGTAAGTCCC	0.51	1.02	0.587	0.837	0.459	1.1	0.647	0.768	0.419
GGGTAAGTCCT	1.28	0.161	1.41	0.335	0.851	0.207	0.217	0.357	0.997
AGGGGACTCCC	1.57	0.939	2.92	2.01	2.28	1.82	2.3	1.9	2.77
CAGTGGCTCCC	-0.478	-1.44	-0.661	-0.743	-0.817	-0.932	-0.764	-1.22	-0.857
GAAAGTGTCCT	0.0215	-1.58	-0.464	-0.843	-0.45	-0.858	-0.525	-0.958	-0.375

Sequence	binding signal (RELARELA (p65 homodimer)) [z-score]	binding signal (p50p50 homodimer) [z-score]	binding signal (p52p52 homodimer) [z-score]	binding signal [1] [z-score]	binding signal [2] [z-score]	binding signal (RELB subunit;p50 subunit) [z-score]	binding signal (RELB subunit;p52 subunit) [z-score]	binding signal [3] [z-score]	binding signal [4] [z-score]
AAGTTTCCCCT	1.76	1.73	2.41	2.47	2.06	2.72	2.65	2.01	1.96
AGGAGCGCCCC	-0.227	-0.229	0.018	0.186	0.348	-0.0805	0.162	0.0948	0.277
GGGGGCCTCCC	0.3	0.557	2.41	1.24	1.91	1.21	1.09	1	1.46
AGAATTTCCCC	3.09	1.24	2.64	2.2	2.3	2.59	2.28	1.85	2.29
GGGTTCGTCCC	0.22	0.238	1.59	0.186	1.09	0.251	0.438	0.489	0.747
GAATGAGCCCT	-1.06	-1.39	-0.606	-0.778	-0.989	-1.17	-0.969	-1.55	-1.02
GAGTTAATCCC	0.0777	-0.527	-0.147	-0.451	-0.217	-0.125	-0.157	-0.186	-0.227
CGGAACACCCT	-0.222	-0.182	-0.238	-0.453	-0.316	-0.373	-0.287	-0.444	-0.317
CGGGAAGCCCT	0.636	-0.369	-0.0378	-0.188	0.0317	-0.513	-0.178	-0.133	0.19
GAAGGGCTCCC	-1.08	-1.07	-0.651	-0.8	-0.916	-0.771	-0.771	-1.05	-0.778
AGAGAGATCCC	-0.281	-0.511	-0.367	-0.448	-0.506	-0.355	-0.569	-0.565	-0.502
CAAGTGGCCCT	-1.09	-1.71	-0.67	-0.961	-0.801	-0.596	-0.32	-1.14	-0.793
AAAGACGCCCC	-0.195	0.408	0.153	0.135	0.105	0.331	0.432	0.326	-0.126
GGAGGGATCCT	-0.405	-1.1	-0.254	-0.619	-0.58	-0.707	-0.517	-1.01	-0.454
AAATGCTTCCC	0.511	-0.412	-0.425	-0.0858	-0.314	-0.27	-0.535	0.16	-0.384
